# Reference: PubChem BioAssay AID1240 (Sanford-Burnham Center for Chemical Genomics, 2008)
# Out of some 50,000 compounds screened, about 800 (1.6%) showed an effect of 50% or more. The full list was thinned out, with strong results kept by preference.
# Target: Bcl-2-like protein 10 (Homo sapiens) (UniProt Q9HD36)
# Assay: Phenotype converters, Bcl-B/TR3 peptide binding displacement, primary biochemical FP (AID 1240);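 further: 0% = Bcl-B with tracer peptide and DMSO and 100% = tracer peptide lacking Bcl-B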
# Conditions: GST-Bcl-B / FITC-TR3 peptide fluorescence polarization; stronger effect = higher value; compound at 3.75 mg/L
# Sequence of Bcl-2-like protein 10 (Homo sapiens) (Q9HD36 whole entry, looked up): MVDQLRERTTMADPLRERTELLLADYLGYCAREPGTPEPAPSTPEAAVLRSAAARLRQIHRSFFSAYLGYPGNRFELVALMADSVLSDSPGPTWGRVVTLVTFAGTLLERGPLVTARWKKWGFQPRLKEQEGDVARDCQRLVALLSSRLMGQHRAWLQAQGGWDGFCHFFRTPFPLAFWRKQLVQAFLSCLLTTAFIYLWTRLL
row,SMILES,displacement [%]
1,COc1cccc(-n2c(O)c(C(c3ccccn3)c3c(O)n(-c4cccc(OC)c4)c(=O)[nH]c3=O)c(=O)[nH]c2=O)c1,67.7
2,CCOC(=O)C1=C(C)N=c2s/c(=C\c3ccc(N(C)C)cc3)c(=O)n2C1c1ccc(OC)c(OC)c1 (stereo not given),-38.5
3,O=C(Cn1cc(/C=C2/C(=O)NC(=O)N(c3ccccc3F)C2=O)c2ccccc21)Nc1ccccc1,51.1
4,O=C(NCCCn1ccnc1)c1ccccc1Br,-8.7
5,CCOC(=O)CN1C(c2ccccc2OC)Nc2ccc(Br)cc2C1c1ccccc1 (stereo not given),15.6
6,COc1ccc(-n2c(=O)c3c4c(sc3n3c(SCCC(C)C)nnc23)CCCC4)cc1,89.8
7,Cc1cccc(OCC(=O)Nc2ccccc2Cl)c1C,-1.5
8,O=C1OC(c2ccc(Cl)cc2)=C/C1=C\c1ccc2c(c1)OCO2,-19.4
9,Cc1no[n+]([O-])c1COc1ccc(C=C2C(=O)NC(=O)NC2=O)cc1,2.5
10,Cc1ccnc(N2C(=O)c3ccc(C(=O)O)cc3C2=O)c1,1.9
11,Cc1c(C=O)c(=O)oc2c3c4c(cc12)CCCN4CCC3,148
12,O=C(CSc1nc2sc3c(c2c(=O)[nH]1)CCCC3)NCc1ccccc1,-18.5
13,CCC12C(=O)C(CC)(C(c3ccccc3)=C1c1ccccc1)C1C(=O)N(c3ccccc3[N+](=O)[O-])C(=O)C12 (stereo not given),2
14,O=c1/c(=C/c2ccc([N+](=O)[O-])cc2)sc2nc3ccccc3n12,86.7
15,NC1=NC(=O)/C(=C\c2ccc(S(=O)(=O)O)cc2)S1,12.8
16,COC(=O)c1ccc(C(=O)OC)c(NC(=O)COc2ccc(Cl)cc2C)c1,5.4
17,COc1ccc(/C=C2\SC(=S)N(CCCC(=O)Nc3c(C)n(C)n(-c4ccccc4)c3=O)C2=O)cc1,120
18,O=C1C(Cl)=C(N2CCOCC2)C(=O)C(Cl)=C1/C=C/N1CCOCC1,24.3
19,N#C/C(=C\c1c[nH]c2ccccc12)C(=O)Nc1ccc(F)cc1,15.3
20,COc1cc(C(=O)Nc2cccc(-c3cc4ccccc4oc3=O)c2)cc(OC)c1OC,3.9
21,CCOC(=O)CSc1nnc2c3ccccc3n(CC)c2n1,-10.4
22,Cc1cc(/C=N/NC(=O)c2ccccn2)c(C)n1-c1cccc(Cl)c1,-15.5

row,SMILES,displacement [%]
1,O=C(O)c1cc(C(=O)O)cc(N2C(=O)c3ccc(Oc4cccc([N+](=O)[O-])c4)cc3C2=O)c1,3.2
2,CCOC(=O)c1ccc(N2C(=O)NC(=O)/C(=C/c3ccc(OC)c(OC)c3)C2=O)cc1,-4.2
3,COc1ccc(Cl)cc1C(=O)Nc1cccc2nsnc12,12.8
4,CCN1C(=O)c2cccc3c(NC(=O)c4ccc(C(=O)c5ccccc5)cc4)ccc1c23,101
5,COc1cc(/C=C2/C(=O)NC(=O)N(c3cccc(C)c3)C2=O)ccc1OCC(=O)O,-14.8
6,COc1ccc(NC(=O)CCN2C(=O)/C(=C/c3ccc(F)cc3)SC2=S)cc1,12.3
7,Cc1cc(NC(=O)c2cccc(F)c2)ccc1NC(=O)c1ccccc1,-3.3
8,O=C1c2ccccc2-c2onc3ccc(Sc4ccccc4)c1c23,17.9
9,O=C1C(=Cc2ccc(I)o2)C(=O)c2ccccc21,37.1
10,CS(=O)(=O)N(Cc1ccc(Cl)cc1)c1ccc(C(=O)NCc2ccco2)cc1,-14.6
11,O=S(=O)(Nc1ccc(O)cc1)c1cc(Cl)ccc1Cl,-0.2
12,CC1=NN(c2ccccc2)C(=O)C1C(C)C[N+](=O)[O-] (stereo not given),-9.8
13,CCOc1cccc(N2C(=O)NC(=O)/C(=C\c3ccc(Sc4ccccc4)o3)C2=O)c1,4
14,COC(=O)c1cc(C(=O)Nc2ncccc2C)cc([N+](=O)[O-])c1,55.2
15,CN(C)c1ccc(C=Nn2cnnc2)cc1,-7.2
16,CCOC(=O)c1c(NC(=O)CC2Nc3cc(C)c(C)cc3NC2=O)sc2c1CCCC2 (stereo not given),48.8
17,O=C(NN1C(=O)/C(=C/c2ccc(O)c(O)c2)SC1=S)c1ccccc1Br,73
18,COc1ccccc1CNC(=O)c1cccc(Cl)c1,-6.1
19,CC(C)c1nnc(NC(=O)Nc2ccc(Cl)c(Cl)c2)s1,98.2
20,COC(=O)c1c(NC(=O)c2ccco2)sc2c1CCC2,91.1
21,O=C(O)c1cccc2c1NC(c1ccccc1Br)C1CC=CC21 (stereo not given),132
22,COc1ccc(NC(=O)CN(c2ccccc2Cl)S(C)(=O)=O)cc1OC,3.6

row,SMILES,displacement [%]
1,COc1ccc(/C=C/C(=O)c2ccc(Br)cc2)cc1[N+](=O)[O-],12.9
2,O=C(O)CSc1nnc2c(n1)[nH]c1ccccc12,3.1
3,COc1ccc(/C=C2\C=C(c3ccc(Cl)cc3)OC2=O)c(OC)c1,25.2
4,COC(=O)c1[nH]cnc1C(=O)Nc1ccc(C)cc1C(=O)c1ccccc1,-1.6
5,CCOC(=O)C1=C(O)/C(=C/c2ccc(-c3ccccc3)cc2)SC1=Nc1ccc(OC)cc1,-6
6,CCOc1ccc(C(=O)Nc2ccc3oc(-c4ccncc4)nc3c2)cc1Cl,-9.5
7,O=c1n(Cc2ccccc2Cl)c2cc(N3CCOCC3)c([N+](=O)[O-])cc2n1Cc1ccccc1Cl,-9.7
8,O=c1cc(=O)n(-c2ccccc2)c2ccccc12,-0.3
9,Cc1nc2cc(-c3ccc(F)cc3)[nH]n2c(=O)c1C,-7.3
10,Cc1ccc(C)c(NC(=O)C2C3C4CCC(C4)C23)c1 (stereo not given),-7.2
11,Cc1ccc(C=C2C(=O)c3ccccc3C2=O)o1,10.9
12,CCOc1cc(/C=C2\SC(=S)NC2=O)ccc1OC(C)=O,12
13,C/C(=C\C(=O)c1ccc(Cl)cc1)Nc1ccc(Br)c(C)c1,4.4
14,Cc1ccc(C2/C(=C(\O)c3ccccc3)C(=O)C(=O)N2CCCC(=O)O)cc1 (stereo not given),1.4
15,COc1ccc(N2C(=O)NC(=O)/C(=C/c3cccn3-c3cccc([N+](=O)[O-])c3)C2=O)cc1,-4
16,CCC(C)NC(=O)C(=O)NCCc1ccccc1 (stereo not given),5.5
17,Cc1ccc(N(CC(=O)O)S(=O)(=O)c2ccc(F)cc2)cc1,8.4
18,COc1ccc(/C=c2\sc3nnc(-c4ccccc4)n3c2=O)c(OC)c1,28
19,Cc1cc(C=C2C(=O)NC(=S)NC2=O)c(C)n1-c1ccc(Br)cc1,21
20,O=C(Nc1ccccc1)/C(=C\c1cccc(Br)c1)NC(=O)c1ccccc1,4.5
21,O=C(Nc1cccnc1)c1cccc(C(=O)Nc2cccnc2)n1,-7.2
